Screen size: about 310,000 compounds; about 2,600 (0.84%) were called active. Many of the other results were omitted from the sample, so actives are more common in it than they were. A number with no mark means an inactive call.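 Rule for the calls: active = fluorescence ratio B-score at or below minus 3 SD of library scores, with starting-brightness B-score within 2 SD (cut at about -4.2 in these data); inactive = the rest.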

The results in this text go back to PubChem BioAssay AID1672 (Johns Hopkins Ion Channel Center, 2009).

Inward rectifier potassium channel 2 (Mus musculus), sequence (P35561 whole entry, looked up): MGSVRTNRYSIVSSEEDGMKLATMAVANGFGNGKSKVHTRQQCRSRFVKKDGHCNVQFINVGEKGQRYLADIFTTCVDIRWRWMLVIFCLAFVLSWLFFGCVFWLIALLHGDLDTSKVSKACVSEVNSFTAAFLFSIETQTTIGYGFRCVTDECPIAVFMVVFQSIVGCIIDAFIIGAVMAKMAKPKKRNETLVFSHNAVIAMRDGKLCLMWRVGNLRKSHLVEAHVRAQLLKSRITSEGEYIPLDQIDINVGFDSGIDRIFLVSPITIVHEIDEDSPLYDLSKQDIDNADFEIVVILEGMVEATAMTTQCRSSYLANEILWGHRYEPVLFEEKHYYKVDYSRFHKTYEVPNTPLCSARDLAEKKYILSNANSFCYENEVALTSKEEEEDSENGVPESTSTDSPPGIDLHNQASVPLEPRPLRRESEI

This assay addresses Inward rectifier potassium channel 2 (Mus musculus) (UniProt P35561). Briefly: inhibitors of mouse Kir2.1 inward-rectifier potassium channel (AID 1672).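 Note: channel flux triggered by added potassium and thallium sulfate stimulus; B-score of peak minus minimum fluorescence over baseline after thallium stimulus; more negative B-score means stronger Kir2.1 block with less thallium influx.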 Conditions: HEK293-Kir2.1, FluxOR thallium flux fluorescence; at 10 µM; active compounds read low.
`COc1ccc(-c2nc3ccccc3c(=O)n2CCc2ccc(O)cc2)cc1`: the B-score is 0.02.
In the case of `Fc1ccccc1Cn1cnc(NC(=S)NCCc2ccccc2)n1`, the B-score was 1.75.
The result for `O=C(CSc1nc(=O)n2ccccc2n1)Nc1ccc2c(c1)OCCO2` reads 0.08.
The result for `O=C(CN1C(=O)NC2(CCCC2)C1=O)OCCOc1ccc(F)cc1` reads 0.63; that for `Cc1ccc2nc(Nc3ccccc3)cc(C)c2c1`, 1.96; that for `CCCC(=O)C1CCN(Cc2ccccc2)CC1`, -3.46.
On to `Cc1cc2oc(=O)cc(CN3CCN(Cc4ccccc4)CC3)c2cc1C`, for which the B-score is -2.25.
The result for `O=C(Cc1c[nH]c2ccccc12)OCCOC(=O)Cc1c[nH]c2ccccc12` reads -7.97 (active); that for `OCc1ccc(-c2ccccc2)c(-c2ccccc2)c1`, -1.83.
In the case of `CCOC(=O)N1CCN(C(=O)c2ccccc2SCC(=O)NCC2CCCCC2)CC1` it was -1.08; in that of `CCn1c(=N)n(CC(=O)c2cccc(OC)c2)c2ccccc21`, -0.01.
The result for `Cc1ccc(-c2cc(C(=O)NC3CCN(Cc4ccccc4)CC3)c3ccccc3n2)cc1` reads 0; that for `Cc1[nH][nH]c(=O)c1C(c1ccc(-c2ccc(Cl)cc2)o1)c1c(C)[nH][nH]c1=O`, -9.44 (active); that for `COc1cccc(CN(C)CC(=O)NCc2ccccc2Cl)c1OC`, -3.73.
Take `CCOc1ccccc1OCC(=O)Nc1ccccc1C(=O)NC1CC1`: the B-score was -2.1.
Take `Cc1cc(NC(=O)CCS(=O)(=O)c2ccc(F)cc2)no1`: the B-score was -0.47.
The result for `COc1ccccc1CN(C)C(=O)C1(c2ccc(Cl)cc2)CC1` reads -7.43 (active); that for `Cc1ccc(NC(=S)N(CCCN2CCC(C)CC2)Cc2ccco2)cc1`, -0.74.
The result for `Cc1cc(C)cc(NC(=O)CSc2ccccc2)c1` reads 0.12; that for `C=C(C)Cn1c(C)cc(C)c(S(=O)(=O)c2ccccc2C)c1=O`, -4.55 (active); that for `CN(C)S(=O)(=O)c1ccc(N2CCCC2)c(C(=O)Nc2ccc(Br)cc2F)c1`, -0.29.
The result for `CCCOc1ccc(Cn2ccnc2)cc1[N+](=O)[O-]` reads -0.79; that for `CCN(CC(=O)Nc1ccccc1C(F)(F)F)C(=O)CSCc1c(C)noc1C`, -0.18; that for `COC(=O)c1ccc(NC(=O)c2ccccc2NS(=O)(=O)c2ccccc2)cc1`, -0.07.
As to `COc1ccc2c(c1)C=CC1(O2)N(CCO)c2ccccc2C1(C)C` (stereo unspecified), the B-score was -6.82 (active).
As to `CCCCN1C(N)=NC[C@@H]1Cc1ccccc1`, the B-score was 1.05.
In the case of `CC(=O)c1sc(N)nc1C` it was 0.05; in that of `C=CCN(c1ccc(Cl)cc1)S(=O)(=O)c1cccc(C(=O)OCC(=O)N(C)C)c1`, -4.24 (active).
The result for `COc1ccccc1S(=O)(=O)c1c(C)cc(C)[nH]c1=O` reads -1.21; that for `CCOc1ccc(S(=O)(=O)NCCC(=O)N2CCCCCCC2)cc1`, -0.07.
The result for `CCCCOC(=O)CNc1nnc(SCC(=O)OCC)[nH]c1=O` reads -5.69 (active); that for `CCOc1ccc(NS(=O)(=O)c2cc(C)c(C)cc2C)cc1`, -1.54; that for `CCCc1cc(=O)[nH]c(SCC(=O)c2cc(C)n(CCC)c2C)n1`, -6.83 (active).
For the compound `CC(=O)Nc1ccc(C(=O)NNC(=O)CCCCC(=O)NNC(=O)c2ccc(NC(C)=O)cc2)cc1`, the B-score was 0.27.
In the case of `O=C(CSc1nnc(-c2cnccn2)n1Cc1ccco1)c1ccc(Cl)c(Cl)c1` it was 0.04; in that of `C=CCn1c(=O)c2ccccc2n2c(SCC(=O)N3CCCc4ccccc43)nnc12`, 0.08.
The result for `CC(=O)OC(C(=O)NC1CCCCC1)c1ccccc1` (stereo unspecified) reads -0.67; that for `CCOc1ccc(C(c2c(C)[nH][nH]c2=O)c2c(C)[nH][nH]c2=O)cc1OCC`, -0.06.
In the case of `C=CS(=O)c1sc(Cl)c(N2CCOCC2)c1[N+](=O)[O-]` (stereo unspecified) it was -4.54 (active); in that of `Cn1ccsc1=NC(=O)c1cc(S(=O)(=O)N2CCOCC2)ccc1Cl`, -1.21.
For `Cc1cccc(N2CC(C(=O)Nc3ccccc3N3CCCC3)CC2=O)c1C` (stereo unspecified), the B-score is 0.2.
The result for `CC(=O)Nc1ccc(SCC(=O)Nc2ccccc2Oc2ccccc2)cc1` reads -6.89 (active); that for `CCCOc1ccc(Cl)cc1Nc1nc(NCCO)nc(N2CCCC2)n1`, 0.67.
In the case of `CC(C)(C)NCC(O)COc1cccc2[nH]c(=O)[nH]c12` (stereo unspecified), the B-score was 1.46.
As for `CN1CCN(C2Cc3ccc(Cl)cc3Sc3ccc(F)cc32)CC1` (stereo unspecified), the B-score is -1.17.
The result for `CC1CN(C(=O)CCC(=O)NC2CCN(Cc3ccccc3)CC2)c2ccccc2O1` (stereo unspecified) reads 2.27; that for `Cc1ccc(S(=O)(=O)CCC(=O)Nc2nnc(CC(C)C)s2)cc1`, 0.9; that for `COc1ccccc1OCC(O)CN1CCOCC1` (stereo unspecified), 1.4.
For the compound `CC(O)CNCCOc1cccc(Oc2ccccc2)c1` (stereo unspecified), the B-score is -2.96.
As for `CN(C)CC(O)COc1ccc(C(C)(C)c2ccc(OCC(O)CN(C)C)cc2)cc1` (stereo unspecified), the B-score was -2.29.
On to `COc1ccc(CCC(C)N2CCc3ccccc3C2)cc1` (stereo unspecified), for which the B-score is -8.02 (active).
In the case of `O=Cc1ccc(Oc2cccc(C(F)(F)F)c2)nc1` it was 0.35; in that of `CC(=O)c1ccc(S(=O)(=O)NC2CC(=O)N(c3ccc4c(c3)OCCO4)C2)cc1` (stereo unspecified), 2.09; in that of `Cc1cccc(C(=O)NCC(=O)OCC(=O)N2CC3(C)CC2CC(C)(C)C3)c1` (stereo unspecified), 1.23.
On to `COc1ccc(C(O)(C2CCCCC2)C(CN2CCCC2)c2ccccc2)cc1` (stereo unspecified), for which the B-score was -6.33 (active).
In the case of `COc1ccc(C(=O)Nc2ccccc2C(=O)N2CCN(c3ccccc3)CC2)cc1` it was 0.29; in that of `Cc1ccc2nc(SCC(=O)N3CCN(c4ccccc4)CC3)nc(=O)n2c1`, -0.66.
The result for `C=CCNC(=S)/N=c1/ccccn1Cc1ccccc1` reads -6.6 (active); that for `Cc1ccc(OCCCn2c(=O)oc3ccccc32)cc1`, -1.92.
In the case of `O=S(=O)(ON(c1ccccc1)S(=O)(=O)c1ccccc1)c1ccccc1` it was -1.37.
`O=C(Nc1cccc(-c2cccc(Cl)c2)c1)C1CCN(C2CCC2)CC1`: the B-score was -4.84 (active).
For the compound `C/C(=N\NC(=O)COc1ccc(C)cc1[N+](=O)[O-])c1ccc2c(c1)OCCO2`, the B-score was 0.54.
In the case of `COc1ccc2c(c1)C(C)=CC(C)(C)N2C(=O)CNCc1ccc2c(c1)OCO2` it was -6.62 (active); in that of `CCOc1ccccc1OCCCNCc1ccccc1`, -3.69.
In the case of `CC1CC(C)(C)NC(=S)N1CCC(=O)N1CCN(Cc2ccccc2)CC1` (stereo unspecified) it was -0.96.
The result for `O=C(NC1CCCCC1)c1ccc(-c2ccc(Cl)cc2)o1` reads 1.25.
